Laboratory results taken from the supplement of paper PMC6411743.
± gives the standard deviation of the averaged measurements. The full data set covers some 5,400 targets. This sample favours those with the largest changes.

Compound: Nc1nc2c(ncn2[C@@H]2O[C@H](COP(=O)(O)OP(=O)(O)OP(=O)(O)O)[C@@H](O)[C@H]2O)c(=O)[nH]1 [guanosine triphosphate]
Test: NP40-soluble protein abundance relative to vehicle (solubility fold change) (ratio); higher = more soluble protein in presence of GTP
Summary of the method: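 Crude Jurkat lysate, prepared by Dounce homogenisation, was exposed to eight concentrations from 0.1 to 10 mM for 10 min at room temperature and then 3 min at 37 °C. Solubilisation used 0.8% NP40 with benzonase for 60 min at 4 °C, followed by ultracentrifugation and TMT labelling of the supernatant for LC-MS/MS. After vsn normalisation of intensities, each value is the fold change against the detergent-processed vehicle within each replicate, across three independent experiments.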

UniProt Q9BTE7, sequence (Q9BTE7 whole entry): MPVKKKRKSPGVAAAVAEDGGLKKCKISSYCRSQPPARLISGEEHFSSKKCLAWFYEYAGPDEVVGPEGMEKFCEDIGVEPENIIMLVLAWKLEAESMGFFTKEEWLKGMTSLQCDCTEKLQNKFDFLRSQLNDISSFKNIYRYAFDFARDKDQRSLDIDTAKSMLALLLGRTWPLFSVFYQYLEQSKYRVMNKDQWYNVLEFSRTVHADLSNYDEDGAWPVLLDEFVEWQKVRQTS
UniProt Q96HS1, sequence (Q96HS1 whole entry): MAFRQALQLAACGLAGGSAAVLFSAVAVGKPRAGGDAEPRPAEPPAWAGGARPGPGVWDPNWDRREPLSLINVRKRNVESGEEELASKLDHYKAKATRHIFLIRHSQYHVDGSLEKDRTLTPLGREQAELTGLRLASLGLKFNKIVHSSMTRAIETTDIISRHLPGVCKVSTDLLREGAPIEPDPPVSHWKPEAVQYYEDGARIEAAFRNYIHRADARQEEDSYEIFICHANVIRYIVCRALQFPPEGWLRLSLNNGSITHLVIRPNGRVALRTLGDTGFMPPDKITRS
UniProt Q9Y5J1, sequence (Q9Y5J1 whole entry): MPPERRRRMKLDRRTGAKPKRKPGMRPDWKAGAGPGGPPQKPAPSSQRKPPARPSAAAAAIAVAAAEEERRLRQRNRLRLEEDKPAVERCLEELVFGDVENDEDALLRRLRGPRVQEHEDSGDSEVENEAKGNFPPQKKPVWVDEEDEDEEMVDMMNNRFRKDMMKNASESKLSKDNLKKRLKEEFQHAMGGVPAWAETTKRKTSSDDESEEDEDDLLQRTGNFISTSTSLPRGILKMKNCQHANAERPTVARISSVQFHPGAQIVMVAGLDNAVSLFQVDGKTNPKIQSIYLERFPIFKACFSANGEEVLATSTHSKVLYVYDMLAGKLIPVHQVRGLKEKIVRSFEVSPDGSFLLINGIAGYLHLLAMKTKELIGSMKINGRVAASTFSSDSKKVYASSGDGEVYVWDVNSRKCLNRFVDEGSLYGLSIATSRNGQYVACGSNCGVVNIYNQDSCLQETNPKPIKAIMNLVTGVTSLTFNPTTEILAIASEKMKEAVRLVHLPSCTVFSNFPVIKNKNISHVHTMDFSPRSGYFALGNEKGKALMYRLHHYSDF
UniProt Q9Y4W6, sequence (Q9Y4W6 whole entry): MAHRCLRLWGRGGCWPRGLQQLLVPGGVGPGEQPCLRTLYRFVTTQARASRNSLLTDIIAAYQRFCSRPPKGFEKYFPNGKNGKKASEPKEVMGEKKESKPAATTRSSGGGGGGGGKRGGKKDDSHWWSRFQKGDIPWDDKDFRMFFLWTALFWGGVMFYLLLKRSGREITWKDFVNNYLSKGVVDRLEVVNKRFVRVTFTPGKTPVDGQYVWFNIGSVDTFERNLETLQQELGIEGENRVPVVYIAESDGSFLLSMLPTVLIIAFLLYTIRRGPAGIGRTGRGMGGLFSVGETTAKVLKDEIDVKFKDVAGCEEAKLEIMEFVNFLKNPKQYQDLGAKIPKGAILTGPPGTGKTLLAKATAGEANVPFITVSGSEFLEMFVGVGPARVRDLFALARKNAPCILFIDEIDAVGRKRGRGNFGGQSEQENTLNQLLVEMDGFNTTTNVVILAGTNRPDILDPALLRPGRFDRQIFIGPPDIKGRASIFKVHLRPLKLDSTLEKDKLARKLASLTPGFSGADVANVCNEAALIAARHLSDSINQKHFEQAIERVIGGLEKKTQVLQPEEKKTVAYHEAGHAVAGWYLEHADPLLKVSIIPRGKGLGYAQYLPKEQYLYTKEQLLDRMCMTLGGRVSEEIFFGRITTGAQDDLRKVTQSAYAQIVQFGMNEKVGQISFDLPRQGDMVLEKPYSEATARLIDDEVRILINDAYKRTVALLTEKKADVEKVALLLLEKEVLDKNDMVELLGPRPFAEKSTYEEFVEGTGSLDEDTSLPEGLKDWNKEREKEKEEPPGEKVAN
UniProt Q9UGP8, sequence (Q9UGP8 whole entry): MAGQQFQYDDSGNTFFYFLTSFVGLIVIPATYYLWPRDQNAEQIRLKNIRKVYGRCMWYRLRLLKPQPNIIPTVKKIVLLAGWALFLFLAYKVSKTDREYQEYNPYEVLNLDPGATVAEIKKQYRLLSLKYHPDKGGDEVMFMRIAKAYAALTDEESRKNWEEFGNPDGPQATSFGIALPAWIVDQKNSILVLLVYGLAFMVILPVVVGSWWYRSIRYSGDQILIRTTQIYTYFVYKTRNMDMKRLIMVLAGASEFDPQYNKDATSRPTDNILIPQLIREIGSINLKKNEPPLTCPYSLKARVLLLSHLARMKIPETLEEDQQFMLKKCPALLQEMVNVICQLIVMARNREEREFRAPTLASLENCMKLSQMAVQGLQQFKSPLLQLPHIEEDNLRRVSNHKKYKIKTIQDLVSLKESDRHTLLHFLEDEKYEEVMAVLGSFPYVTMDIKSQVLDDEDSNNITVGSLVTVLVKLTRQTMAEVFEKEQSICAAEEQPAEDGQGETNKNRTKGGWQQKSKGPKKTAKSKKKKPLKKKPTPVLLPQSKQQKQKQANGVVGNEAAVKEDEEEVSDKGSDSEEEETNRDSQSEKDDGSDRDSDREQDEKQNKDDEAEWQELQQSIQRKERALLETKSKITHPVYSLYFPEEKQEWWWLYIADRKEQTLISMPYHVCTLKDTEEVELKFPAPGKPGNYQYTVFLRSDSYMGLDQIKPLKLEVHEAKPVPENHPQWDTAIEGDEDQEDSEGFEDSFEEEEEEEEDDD
UniProt Q9UKY7, sequence (Q9UKY7 whole entry): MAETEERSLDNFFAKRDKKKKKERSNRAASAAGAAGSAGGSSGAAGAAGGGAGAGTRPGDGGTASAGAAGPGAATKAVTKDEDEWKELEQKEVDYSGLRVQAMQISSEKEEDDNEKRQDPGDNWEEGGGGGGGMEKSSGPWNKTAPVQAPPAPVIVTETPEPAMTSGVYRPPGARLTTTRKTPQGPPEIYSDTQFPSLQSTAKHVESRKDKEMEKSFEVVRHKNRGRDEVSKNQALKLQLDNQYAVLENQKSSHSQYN
UniProt Q9NX24, sequence (Q9NX24 whole entry): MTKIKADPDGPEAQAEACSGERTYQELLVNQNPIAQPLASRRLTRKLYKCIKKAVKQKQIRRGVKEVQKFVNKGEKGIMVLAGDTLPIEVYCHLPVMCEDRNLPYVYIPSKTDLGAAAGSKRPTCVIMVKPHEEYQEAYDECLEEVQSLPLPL
UniProt Q96CT7, sequence (Q96CT7 whole entry): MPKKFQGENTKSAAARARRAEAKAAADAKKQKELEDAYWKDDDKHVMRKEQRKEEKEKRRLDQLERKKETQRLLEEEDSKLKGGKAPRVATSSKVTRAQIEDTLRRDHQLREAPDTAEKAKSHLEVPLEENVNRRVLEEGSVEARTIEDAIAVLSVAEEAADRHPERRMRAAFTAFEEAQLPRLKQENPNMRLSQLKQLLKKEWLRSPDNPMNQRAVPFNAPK
UniProt Q9HC52, sequence (Q9HC52 whole entry): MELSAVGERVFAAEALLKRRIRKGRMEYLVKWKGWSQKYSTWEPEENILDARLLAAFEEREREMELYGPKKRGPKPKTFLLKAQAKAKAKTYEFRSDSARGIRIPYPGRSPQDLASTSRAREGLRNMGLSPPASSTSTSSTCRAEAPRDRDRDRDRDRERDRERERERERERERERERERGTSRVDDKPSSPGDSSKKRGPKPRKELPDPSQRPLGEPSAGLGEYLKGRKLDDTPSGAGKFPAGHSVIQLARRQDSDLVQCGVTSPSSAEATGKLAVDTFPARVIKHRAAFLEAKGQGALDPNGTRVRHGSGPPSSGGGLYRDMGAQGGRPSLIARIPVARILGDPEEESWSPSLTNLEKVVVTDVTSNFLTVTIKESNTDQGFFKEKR
UniProt Q9BWJ5, sequence (Q9BWJ5 whole entry): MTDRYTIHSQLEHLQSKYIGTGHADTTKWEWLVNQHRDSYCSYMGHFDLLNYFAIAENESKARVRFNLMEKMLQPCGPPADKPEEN
UniProt Q9P2J5, sequence (Q9P2J5 whole entry, looked up): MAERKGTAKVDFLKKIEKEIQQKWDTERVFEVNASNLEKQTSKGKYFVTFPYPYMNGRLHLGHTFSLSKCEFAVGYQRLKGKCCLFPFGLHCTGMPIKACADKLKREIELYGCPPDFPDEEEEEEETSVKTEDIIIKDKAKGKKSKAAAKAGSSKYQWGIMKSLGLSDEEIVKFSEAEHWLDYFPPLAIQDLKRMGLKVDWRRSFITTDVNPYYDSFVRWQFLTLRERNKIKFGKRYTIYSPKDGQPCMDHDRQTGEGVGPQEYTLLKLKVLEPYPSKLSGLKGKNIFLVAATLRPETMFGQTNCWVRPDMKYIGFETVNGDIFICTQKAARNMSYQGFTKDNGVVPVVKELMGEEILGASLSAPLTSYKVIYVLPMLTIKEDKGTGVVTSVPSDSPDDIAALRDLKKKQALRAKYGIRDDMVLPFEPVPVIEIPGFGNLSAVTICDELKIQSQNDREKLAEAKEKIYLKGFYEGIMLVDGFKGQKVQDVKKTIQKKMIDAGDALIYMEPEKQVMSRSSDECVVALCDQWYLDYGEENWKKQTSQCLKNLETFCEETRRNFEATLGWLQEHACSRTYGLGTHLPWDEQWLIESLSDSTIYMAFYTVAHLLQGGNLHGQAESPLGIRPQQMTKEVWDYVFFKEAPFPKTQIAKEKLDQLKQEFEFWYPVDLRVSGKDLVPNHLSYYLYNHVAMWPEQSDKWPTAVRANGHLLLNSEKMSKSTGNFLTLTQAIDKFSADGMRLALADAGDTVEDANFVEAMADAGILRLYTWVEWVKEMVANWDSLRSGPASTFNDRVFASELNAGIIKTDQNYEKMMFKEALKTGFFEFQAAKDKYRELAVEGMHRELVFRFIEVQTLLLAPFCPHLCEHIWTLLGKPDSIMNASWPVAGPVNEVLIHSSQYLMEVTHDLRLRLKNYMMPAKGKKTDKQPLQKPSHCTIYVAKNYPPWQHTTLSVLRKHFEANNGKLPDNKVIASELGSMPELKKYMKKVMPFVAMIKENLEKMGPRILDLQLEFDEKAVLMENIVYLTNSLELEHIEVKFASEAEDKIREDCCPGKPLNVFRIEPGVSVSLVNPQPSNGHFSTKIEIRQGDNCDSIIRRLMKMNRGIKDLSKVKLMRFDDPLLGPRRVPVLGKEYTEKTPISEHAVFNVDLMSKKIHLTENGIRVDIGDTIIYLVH

Target	NP40-soluble protein abundance (concentration: 0.1mM)	NP40-soluble protein abundance (concentration: 0.5mM)	NP40-soluble protein abundance (concentration: 1mM)	NP40-soluble protein abundance (concentration: 2mM)	NP40-soluble protein abundance (concentration: 4mM)	NP40-soluble protein abundance (concentration: 6mM)	NP40-soluble protein abundance (concentration: 8mM)	NP40-soluble protein abundance (concentration: 10mM)
PGAM5 (UniProt Q96HS1)	1.03 ± 0.034	1.09 ± 0.073	1.18 ± 0.14	1.4 ± 0.26	1.67 ± 0.38	1.79 ± 0.45	1.86 ± 0.4	1.95 ± 0.47
DCUN1D5 (UniProt Q9BTE7)	0.984 ± 0.048	0.929 ± 0.07	0.918 ± 0.076	0.916 ± 0.077	0.948 ± 0.027	0.883 ± 0.056	0.891 ± 0.069	0.883 ± 0.074
UniProt Q9H0F7|Q9H0F7-2|A0A0J9YXT0	1.02 ± 0.063	1.03 ± 0.1	0.914 ± 0.011	0.986 ± 0.12	0.932 ± 0.065	0.904 ± 0.032	0.864 ± 0.061	0.882 ± 0.065
SF3B5 (UniProt Q9BWJ5)	1.1 ± 0.16	1.11 ± 0.16	1.17 ± 0.23	1.27 ± 0.2	1.25 ± 0.21	1.33 ± 0.15	1.31 ± 0.19	1.38 ± 0.22
CBX8 (UniProt Q9HC52)	1.01 ± 0.04	1.04 ± 0.048	1.13 ± 0.013	1.24 ± 0.14	1.42 ± 0.15	1.61 ± 0.15	1.74 ± 0.17	1.86 ± 0.23
SEC63 (UniProt Q9UGP8)	0.964 ± 0.023	0.977 ± 0.022	0.935 ± 0.045	0.926 ± 0.036	0.913 ± 0.073	0.927 ± 0.026	0.93 ± 0.022	0.897 ± 0.03
ZHX3 (UniProt Q9H4I2)	0.975 ± 0.062	0.94 ± 0.043	0.994 ± 0.1	1.01 ± 0.099	0.967 ± 0.039	1.01 ± 0.079	1.05 ± 0.07	1.05 ± 0.11
UniProt Q9P287|Q9P287-2	1.03 ± 0.026	0.973 ± 0.032	0.971 ± 0.066	0.953 ± 0.059	0.99 ± 0.083	0.913 ± 0.069	0.943 ± 0.058	0.946 ± 0.075
UniProt Q9BVP2|Q9BVP2-2	1.31 ± 0.073	1.3 ± 0.094	1.34 ± 0.11	1.51 ± 0.19	1.68 ± 0.17	1.73 ± 0.13	1.77 ± 0.2	1.88 ± 0.072
UniProt Q9ULV4|Q9ULV4-2|Q9ULV4-3	0.986 ± 0.021	1.11 ± 0.089	1.16 ± 0.088	1.26 ± 0.17	1.42 ± 0.22	1.53 ± 0.3	1.67 ± 0.33	1.74 ± 0.36
UniProt Q9BW83|Q9BW83-2	0.972 ± 0.019	1.05 ± 0.059	0.971 ± 0.02	0.958 ± 0.013	0.911 ± 0.036	0.95 ± 0.018	0.916 ± 0.016	0.944 ± 0.0068
LARS (UniProt Q9P2J5)	1.05 ± 0.078	1.13 ± 0.15	1.07 ± 0.18	1.17 ± 0.26	1.2 ± 0.26	1.21 ± 0.28	1.16 ± 0.24	1.09 ± 0.23
UniProt Q96MT7-2	1.09 ± 0.063	0.959 ± 0.033	1 ± 0.093	0.863 ± 0.12	0.869 ± 0.04	0.915 ± 0.14	0.834 ± 0.052	0.786 ± 0.082
AFG3L2 (UniProt Q9Y4W6)	0.998 ± 0.016	0.996 ± 0.016	0.946 ± 0.024	0.969 ± 0.022	0.977 ± 0.022	0.987 ± 0.04	0.988 ± 0.02	0.938 ± 0.014
MED10 (UniProt Q9BTT4)	1.01 ± 0.2	1.03 ± 0.098	0.973 ± 0.028	1.07 ± 0.11	0.95 ± 0.094	1.08 ± 0.05	0.968 ± 0.092	1.07 ± 0.038
UniProt Q9NW08|Q9NW08-2	1.08 ± 0.03	1.13 ± 0.075	1.09 ± 0.12	1.15 ± 0.18	1.19 ± 0.16	1.16 ± 0.19	1.13 ± 0.18	1.09 ± 0.17
CCDC124 (UniProt Q96CT7)	1.01 ± 0.047	0.984 ± 0.019	1.12 ± 0.063	1.17 ± 0.067	1.41 ± 0.17	1.57 ± 0.22	1.61 ± 0.22	2.24 ± 0.18
UniProt Q9UJX5|Q9UJX5-3|Q9UJX5-2	1.2 ± 0.19	1.24 ± 0.3	1.15 ± 0.19	1.27 ± 0.23	1.25 ± 0.27	1.23 ± 0.32	1.2 ± 0.23	1.13 ± 0.17
UniProt Q9UBD5|Q9UBD5-2	0.981 ± 0.061	1.06 ± 0.076	0.957 ± 0.092	1.04 ± 0.049	0.998 ± 0.069	1.04 ± 0.04	1.02 ± 0.1	1.07 ± 0.018
UniProt Q9NZM5	0.985 ± 0.053	0.939 ± 0.14	1.04 ± 0.083	1.03 ± 0.17	1.05 ± 0.16	1.07 ± 0.21	1.18 ± 0.17	1.13 ± 0.093
CDV3 (UniProt Q9UKY7)	0.957 ± 0.072	1.05 ± 0.071	0.915 ± 0.072	0.955 ± 0.11	0.889 ± 0.093	1 ± 0.092	1.09 ± 0.083	1.11 ± 0.068
DMAP1 (UniProt Q9NPF5)	1.04 ± 0.056	1.06 ± 0.059	1.11 ± 0.079	1.17 ± 0.099	1.22 ± 0.12	1.24 ± 0.15	1.29 ± 0.2	1.26 ± 0.18
NHP2 (UniProt Q9NX24)	0.959 ± 0.056	0.942 ± 0.054	1.02 ± 0.069	1.09 ± 0.067	1.2 ± 0.096	1.39 ± 0.16	1.45 ± 0.16	1.75 ± 0.35
UniProt Q9UJ83|Q9UJ83-2|Q9UJ83-3	1.067 ± 0.0066	1.03 ± 0.11	0.98 ± 0.05	1.01 ± 0.11	0.987 ± 0.04	0.958 ± 0.08	0.926 ± 0.021	0.9129 ± 0.0074
DDX23 (UniProt Q9BUQ8)	1.04 ± 0.036	1.09 ± 0.067	1.19 ± 0.12	1.27 ± 0.075	1.55 ± 0.18	1.62 ± 0.19	1.89 ± 0.28	1.93 ± 0.23
DDX18 (UniProt Q9NVP1)	1.084 ± 0.0038	1.11 ± 0.024	1.08 ± 0.021	1.2 ± 0.071	1.42 ± 0.057	1.55 ± 0.061	1.69 ± 0.043	1.94 ± 0.066
UTP18 (UniProt Q9Y5J1)	1.06 ± 0.091	1.16 ± 0.12	1.13 ± 0.091	1.24 ± 0.091	1.37 ± 0.11	1.3 ± 0.044	1.37 ± 0.17	1.57 ± 0.17
FBXO28 (UniProt Q9NVF7)	1.09 ± 0.028	1.08 ± 0.13	1.28 ± 0.18	1.31 ± 0.099	1.39 ± 0.12	1.47 ± 0.12	1.42 ± 0.28	1.61 ± 0.25
